PubChem BioAssay (EPA / NIEHS)
More than one record can exist for a structure, and the calls need not agree. Active and inactive are the calls of the source. How the source made its calls: active means hit-call score of the fitted dose curve at least 0.9, where 1 is the maximum; inactive means score below 0.9.

read-out: Human Leukocyte Antigen - DR isotype (HLADR), HLA-DRA (gene 3122); assay: BSK_3C_HLADR: BioMAP Diversity Plus: 3C Assay for Human Leukocyte Antigen - DR isotype (HLADR) Biomarker Activity (AID 2283019); details: primary human endothelial cells (HUVEC); actives raise or lower the signal
Description: BSK_3C is a cell-based, multiplexed-readout assay that uses umbilical vein endothelium, a human vascular primary cell, with measurements taken at 24 hours after chemical dosing in a 96-well plate.BSK_3C_HLADR is an assay component measured in the BSK_3C assay. It measures HLA-DR antibody related to regulation of gene expression using ELISA technology.Data from the assay component BSK_3C_HLADR was analyzed into 1 assay endpoint. This assay endpoint, BSK_3C_HLADR, was analyzed with bidirectional fitting relative to DMSO as the negative control and baseline of activity. Using a type of binding reporter, gain or loss-of-signal activity can be used to understand changes in the signaling as they relate to the gene HLA-DRA. Furthermore, this assay endpoint can be referred to as a primary readout, because this assay has produced multiple assay endpoints where this one serves a signaling function. To generalize the intended target to other relatable targets, this assay endpoint is annotated to the cell adhesion molecules intended target family, where the subfamily is MHC Class II.
The levels of cell surface (or secreted, indicated by the prefix "s") biomarker endpoints were measured by ELISA. Overt cytotoxicity to cells in confluent adherent cultures (all systems other than the BT system) was assessed by measuring total protein levels using sulforhodamine B (SRB) staining in parallel cultures at the time of biomarker measurements, indicated as SRB endpoints. For proliferation assays for adherent cell types, individual cell types are cultured at sub-confluence and relative cell numbers quantified by SRB staining at time points optimized for each system (48 h: 3C and CASM3C systems; 72 h: BT and HDF3CGF systems; 96 h: SAg system). SRB was performed by staining cells with 0.1% SRB after fixation with 10% TCA and reading wells at 560 nm.Viability and proliferation of PBMC (T cells) was quantified by Alamar Blue reduction for the SAg and BT systems. For PBMC viability (referred to as PBMC Cytotoxicity within the assay endpoint names), cells were plated (75,000/well in a 96-well plate) and then chemical samples added for 1 h before addition of activators, SEB and TSST-1 (20 ng/mL final concentration each). Cells were incubated for 90 h. Then, Alamar Blue (20 uL/well) (Invitrogen, Cat DAL1100) was added for 6 h, and the plates were read with a fluorescence microplate reader at 546/580 nm (excitation/emission). For PBMC proliferation, cells were plated and activated as above but incubated for only 16 h prior to addition of Alamar Blue. Plates were read after 6 h.

Question: `ClC1(Cl)C2(Cl)C3(Cl)C4(Cl)C(Cl)(Cl)C5(Cl)C3(Cl)C1(Cl)C5(Cl)C24Cl` (stereo not given) was tested. Which outcome did it give?
Answer: inactive

Question: With `COC(=O)c1sccc1S(=O)(=O)NC(=O)Nc1nc(C)nc(OC)n1` as the compound, how does the outcome read?
Answer: inactive

Question: Which outcome does the source give for `C=CC(=O)OCCCCCC(C)C` here?
Answer: inactive

Question: With `CCCCC(CC)CO[N+](=O)[O-]` (stereo not given) as the compound, how does the AC50 read?
Answer: 35.4 µM (active)

Question: How did the outcome turn out when `O=Cc1cccc(Oc2ccccc2)c1` was run?
Answer: inactive

Question: `O=C(O)C(Cl)(Cl)Cl` was tested. Which outcome did it give?
Answer: inactive

Question: For `NC(=O)O`, which outcome is on record?
Answer: inactive

Question: With `CC(C)(c1ccccc1)c1ccc(O)c(C(C)(C)c2ccccc2)c1` as the compound, how does the AC50 read?
Answer: 7.99 µM (active)

Question: With `CCCCCCCCc1ccc(O)cc1` as the compound, how does the AC50 read?
Answer: 31.5 µM (active)

Question: With `O=C(O)C(F)(F)C(F)(F)C(F)(F)C(F)(F)C(F)(F)C(F)(F)C(F)(F)C(F)(F)C(F)(F)C(F)(F)F` as the compound, how does the AC50 read?
Answer: 29.7 µM (active)

Question: What about the outcome of the same compound?
Answer: inactive

Question: For `CCOP(=S)(OCC)Oc1nc(Cl)c(Cl)cc1Cl`, which AC50 is on record?
Answer: 28.2 µM (active)

Question: With `CC(C)CCCCCCOC(=O)c1ccccc1C(=O)OCCCCCCC(C)C` as the compound, how does the outcome read?
Answer: inactive

Question: `O=C(Nc1ccc2[nH]ccc2c1)c1cc2cc(F)ccc2n1Cc1cccc(F)c1` was tested. Which AC50 did it give?
Answer: 7.97 µM (active)

Question: Which outcome does the source give for `O=C(O)C(F)(F)C(F)(F)C(F)(F)C(F)(F)C(F)(F)C(F)(F)F` here?
Answer: inactive

Question: Which AC50 does the source give for `COP(=S)(OC)Oc1cc(Cl)c(Cl)cc1Cl` here?
Answer: 27.4 µM (active)

Question: With `CCC(C)(C)c1ccc(O)c(C(C)(C)CC)c1` as the compound, how does the AC50 read?
Answer: 7.84 µM (active)

Question: With `Cn1sc(Cl)cc1=O` as the compound, how does the AC50 read?
Answer: 29.9 µM (active)

Question: `O=S(=O)(c1ccc(Cl)cc1)c1ccc(Cl)cc1` was tested. Which outcome did it give?
Answer: inactive

Question: `O=[N+]([O-])c1ccc(O)c([N+](=O)[O-])c1` was tested. Which AC50 did it give?
Answer: 28 µM (active)

Question: How did the AC50 turn out when `CC(C)(C)c1cc(O)ccc1O` was run?
Answer: 32.4 µM (active)

Question: Which AC50 does the source give for `ClC(Cl)=C(Cl)C(Cl)=C(Cl)Cl` here?
Answer: 29.8 µM (active)

Question: `CCOP(=S)(OCC)SCCS(=O)(=O)CC` was tested. Which outcome did it give?
Answer: inactive

Question: Which AC50 does the source give for `CCOC(=O)/C=C(C)/C=C/C[C@@H](C)CCCC(C)C` here?
Answer: 28.1 µM (active)

Question: With `C=C(C)C(=O)[O][Sn]([CH2]CCC)([CH2]CCC)[CH2]CCC` as the compound, how does the AC50 read?
Answer: 0.233 µM (active)

Question: `O=C(O)CCC(F)(C(F)(F)F)C(F)(F)F` was tested. Which outcome did it give?
Answer: inactive

Question: `O=C(OC1CCCCC1)c1ccccc1C(=O)OC1CCCCC1` was tested. Which AC50 did it give?
Answer: 8.72 µM (active)

Question: For `Oc1cccc2cccnc12`, which AC50 is on record?
Answer: 4.97 µM (active)

Question: With `Oc1ccc(-c2ccccc2)cc1` as the compound, how does the outcome read?
Answer: inactive

Question: With `CCCCCCCCC(=O)NCc1ccc(O)c(OC)c1` as the compound, how does the AC50 read?
Answer: 20 µM (active)

Question: `ClC1=C(Cl)[C@]2(Cl)[C@H]3[C@H]([C@H]4C=C[C@H]3C4)[C@@]1(Cl)C2(Cl)Cl` was tested. Which AC50 did it give?
Answer: 8.54 µM (active)

Question: For `COC[C@H](C)N(C(=O)CCl)c1c(C)csc1C`, which outcome is on record?
Answer: inactive

Question: How did the AC50 turn out when `COP(=S)(OC)Oc1ccc(S(=O)(=O)N(C)C)cc1` was run?
Answer: 32.3 µM (active)

Question: Which AC50 does the source give for `CCNc1nc(NC(C)(C)C)nc(SC)n1` here?
Answer: 20 µM (active)

Question: How did the AC50 turn out when `Nc1ccc(-c2ccc(N)c(Cl)c2)cc1Cl` was run?
Answer: 2.43 µM (active)

Question: `CC1(C)Cc2cccc(O)c2O1` was tested. Which outcome did it give?
Answer: inactive

Question: For `CCN1CCC2(CC1)COc1cc3c(cc12)N(C(=O)c1ccc(-c2ccc(-c4nnc(C)o4)cc2C)cc1)CC3`, which AC50 is on record?
Answer: 13 µM (active)

Question: Which outcome does the source give for `Nc1ncc([N+](=O)[O-])s1` here?
Answer: inactive

Question: Which outcome does the source give for `CCOP(=S)(OCC)SCSP(=S)(OCC)OCC` here?
Answer: inactive

Question: How did the outcome turn out when `O=c1[nH]c(=O)[nH]c(=O)[nH]1` was run?
Answer: inactive
